From PubChem BioAssay
Inconclusive results are not listed. The source made the active and inactive calls.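 How the source made its calls, unless noted: active means inhibition above 50%, about 3 SD of the validation set; inactive means the rest.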

What was measured:
[1] = rapamycin-like changes in RPL19A-GFP expression – cell-based, S. cerevisiae, multiplex flow cytometry, primary screen (AID 1862; in the data active means percent of DMSO control GFP below about 86%;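 further: lower values mimic rapamycin by blocking the RPL19A rise seen in DMSO cells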); details: S. cerevisiae RPL19A-GFP strain, flow cytometry fluorescence, 3 h; at 10 µM; stronger effect = lower value
[2] = TOR pathway GLN3 branch reporter MEP2-GFP changes – S. cerevisiae, multiplex flow cytometry, primary screen (AID 1867;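 active means GFP response, as percent of the DMSO control, above the screen-wide mean plus 3 SD, about 139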;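 further: median GFP channel fluorescence of barcode-gated MEP2-GFP cells measured by flow cytometry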); details: S. cerevisiae MEP2-GFP strain, 3 h, at 10 µM, stronger effect = higher value, 100% means same as DMSO wells
[3] = TOR pathway RTG branch CIT2 reporter changes – S. cerevisiae, GFP fusion, multiplex flow cytometry, primary screen (AID 1870;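 active means percent response above a set limit, the screen-wide mean plus 3 SD, cut at about 130% in these data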;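 further: barcoded CIT2-GFP strain pooled with four other GFP strains with rapamycin as positive control; median GFP fluorescence per well over plate mean of DMSO wells so 100% = DMSO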); details: S. cerevisiae CIT2-GFP expression, 3 h, at 10 µM, stronger effect = higher value
[4] = TOR pathway LAP4-GFP level changes – S. cerevisiae, multiplex flow cytometry, primary screen (AID 1873;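 active means GFP signal, as percent of the solvent control, above the screen mean plus 3 SD, about 149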); details: S. cerevisiae LAP4-GFP expression, 3 h, at 10 µM, stronger effect = higher value
[5] = yeast AGP1-GFP level changes, GLN3 branch – cell-based, multiplex flow cytometry, S. cerevisiae, primary screen (AID 1887;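 active means GFP signal above the screen-wide mean plus 3 SD, that is over about 124.5% of the solvent control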;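 further: AGP1-GFP fusion strain of S. cerevisiae within a five-strain barcoded multiplex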); details: 3 h, at 10 µM, stronger effect = higher value
[6] = reduced mouse 2C T cell binding to pMHC/ICAM-1 vesicles – MLPCN validation set, flow cytometry, LFA-1/ICAM-1 modulator project, pilot screen (AID 2523;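 active means response below a set limit, under 55% cells CD8-positive and vesicle-bound, and CD8 cells' 90th-percentile brightness under 279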;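 on vesicle binding response: mean PE anti-B7-1 fluorescence of CD8+ cells relative to row control; 100% = QL9-loaded vesicles with DMSO vehicle in the same plate row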); details: 2C mouse CD8+ T cells, at 7 µM, stronger effect = lower value; double positive events: measured here: CD8+/vesicle+ event percentage
[7] = target: Integrin beta-1 (Homo sapiens) + Integrin alpha-4 (Homo sapiens) (UniProt P13612+P05556); test: alpha4beta1 integrin LIBS antibody binding reduction – U937 cells, HUTS-21 mAb, flow cytometry, validation set, VLA-4 allosteric modulator project, pilot screen (AID 2674); details: HUTS-21 LIBS mAb binding, at 6.7 µM, stronger effect = higher value, binding induced by LDV ligand;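 further: antibody binding induced by the VLA-4 ligand LDV present at three times its Kd; 0% = LDV ligand with antibody and no compound and 100% = antibody without LDV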
[8] = calorie-restriction mimetic ROS inhibitors, yeast – validation compound set, pilot screen (AID 2706;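 active means superoxide response below 65% of plate, a cut near 3 SD across the whole screen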;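 further: yeast exposed to compound for one week at 30 degrees C before staining; 100% = mean of all compound wells on the same plate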); details: S. cerevisiae aging, superoxide DHE fluorescence; at 10 µM; stronger effect = lower value
[9] = target: Beta-adrenergic receptor kinase 1 (Homo sapiens) (UniProt P25098); test: GRK2 binders displacing RNA aptamer, biochemical, validation, human GRK2, bead flow cytometry (AID 488806;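 active means aptamer binding inhibition above 30%, about 3 SD of noise from non-fluorescent compounds; inactive means inhibition at or below 30%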); details: bead-bound GRK2, FAM-aptamer displacement, at 10 µM, stronger effect = higher value
[10] = target: Beta-2 adrenergic receptor (Homo sapiens) (UniProt P07550); test: agonist-induced loss of surface beta2AR – cell-based, FAP fluorogen, flow cytometry, validation set, pilot screen (AID 504459;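 active means percent response above 42, roughly 3 SD of non-fluorescent test compounds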;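 further: agonist-driven loss of surface beta2AR via internalization measured by FAP dye flow cytometry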); details: Am2.2-beta2AR cells, at 10 µM, stronger effect = higher value
[11] = target: AP-2 complex subunit beta (Homo sapiens) (UniProt P63010); test: beta-arrestin/AP2 interaction blockers – biochemical, validation set, GST-AP2 beads, flow cytometry, pilot screen (AID 504541;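 active means inhibition above 54%, about 3 SD of non-fluorescent compounds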;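 further: AP2 carries R879A mutation and is captured from E. coli lysate; bead-bound FITC arrestin peptide fluorescence measuring arrestin peptide binding to AP2; 0% = DMSO wells and 100% = excess unlabeled arrestin peptide control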); details: FITC arrestin peptide, at 10 µM, stronger effect = higher value, AP2 beta2 appendage fragment, R879A mutant
[12] = cytosolic pH regulators acting via V-ATPase – S. cerevisiae, pHLuorin, HTS validation (AID 504600; in the data active means response above about 15%;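 further: plate controls were DMSO for no effect and reference compound for full effect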); details: V-ATPase proton transport, at 10 µM, stronger effect = higher value
[13] = tested on: anti-desmoglein-3 scFv antibody binding to human DSG3; test: blockers of pathogenic pemphigus antibody–desmoglein-3 binding – biochemical, validation compound set, bead-based, flow cytometry, pilot screen (AID 588368;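 active means binding below the plate cutoff, the plate median minus 3 SD, with a reading above zero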;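 further: signal is the median channel fluorescence of bead-bound GFP antibody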); details: Protein G beads, DSG3-Fc, scFv-GFP binding, at 10 µM, stronger effect = lower value
[14] = Nile Red efflux blockade in pump-expressing yeast – validation compound set, multiplex, phenotypic, pilot screen (AID 588506;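 active means efflux inhibition above 0.42, the validation set average plus 4 SD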;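 further: Nile Red retained in cells so higher fluorescence means more efflux inhibition; 0 = negative control wells and 1 = enniatin B 25 µM full block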); details: S. cerevisiae pump-expressing triplex, Nile Red efflux flow cytometry; at 10 µM; stronger effect = higher value; the pumps come from Candida albicans
[15] = target: ATP-binding cassette sub-family B member 6 (Homo sapiens) (UniProt Q9NP58); test: blockers of ABCB6-driven porphyrin uptake – K562-ABCB6 cells, flow cytometry, validation set, pilot screen (AID 588550;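 active means inhibition above the screen-wide mean plus 3 SD, about 51%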;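 further: 0% = DMSO wells and 100% = benzethonium chloride 70 µM positive control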); details: K562-ABCB6 porphyrin accumulation, 1 h, at 10 µM, stronger effect = higher value
[16] = AML differentiation inducers, ER-HoxA9 marrow cells – cell-based, GFP/MAC1 double positive, flow cytometry, validation set, primary screen (AID 588685;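 active means differentiation response of at least 50%, scaled between solvent and reference control, from cells with both markers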;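 further: compound exposure lasts four days before antibody staining and flow analysis; 0% = DMSO wells and 100% = 5 µM fulvestrant positive control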); details: stronger effect = higher value, normalized: vehicle 0, fulvestrant 100

AP-2 complex subunit beta (Homo sapiens), sequence (P63010 whole entry, looked up, the tested form may be a part, one chain of several): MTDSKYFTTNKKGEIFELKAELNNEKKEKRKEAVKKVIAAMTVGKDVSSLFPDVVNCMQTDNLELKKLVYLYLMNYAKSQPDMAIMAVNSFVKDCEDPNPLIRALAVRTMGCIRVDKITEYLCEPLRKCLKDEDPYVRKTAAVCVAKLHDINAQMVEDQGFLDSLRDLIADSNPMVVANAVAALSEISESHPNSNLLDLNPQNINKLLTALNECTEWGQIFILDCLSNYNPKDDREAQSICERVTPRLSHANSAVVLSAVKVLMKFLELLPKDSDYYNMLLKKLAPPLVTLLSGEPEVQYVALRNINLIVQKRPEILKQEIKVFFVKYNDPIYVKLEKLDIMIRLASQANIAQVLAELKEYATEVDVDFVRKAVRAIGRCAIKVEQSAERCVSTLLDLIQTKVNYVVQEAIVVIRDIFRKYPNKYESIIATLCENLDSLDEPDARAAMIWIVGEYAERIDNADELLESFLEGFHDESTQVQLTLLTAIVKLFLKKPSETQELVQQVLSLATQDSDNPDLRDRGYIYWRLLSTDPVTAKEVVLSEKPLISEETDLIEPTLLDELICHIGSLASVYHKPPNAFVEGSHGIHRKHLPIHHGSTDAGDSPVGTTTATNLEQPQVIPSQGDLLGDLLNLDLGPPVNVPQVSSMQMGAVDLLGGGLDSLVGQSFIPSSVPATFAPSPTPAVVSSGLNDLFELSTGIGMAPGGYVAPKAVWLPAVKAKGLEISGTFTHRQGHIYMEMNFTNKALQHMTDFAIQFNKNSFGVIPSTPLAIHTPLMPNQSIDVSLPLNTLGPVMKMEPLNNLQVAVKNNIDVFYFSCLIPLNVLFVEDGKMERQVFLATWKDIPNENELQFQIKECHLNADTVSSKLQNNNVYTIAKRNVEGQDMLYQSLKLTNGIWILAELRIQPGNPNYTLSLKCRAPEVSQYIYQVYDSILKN
Integrin beta-1 (Homo sapiens) + Integrin alpha-4 (Homo sapiens), sequence (P05556 whole entry, looked up): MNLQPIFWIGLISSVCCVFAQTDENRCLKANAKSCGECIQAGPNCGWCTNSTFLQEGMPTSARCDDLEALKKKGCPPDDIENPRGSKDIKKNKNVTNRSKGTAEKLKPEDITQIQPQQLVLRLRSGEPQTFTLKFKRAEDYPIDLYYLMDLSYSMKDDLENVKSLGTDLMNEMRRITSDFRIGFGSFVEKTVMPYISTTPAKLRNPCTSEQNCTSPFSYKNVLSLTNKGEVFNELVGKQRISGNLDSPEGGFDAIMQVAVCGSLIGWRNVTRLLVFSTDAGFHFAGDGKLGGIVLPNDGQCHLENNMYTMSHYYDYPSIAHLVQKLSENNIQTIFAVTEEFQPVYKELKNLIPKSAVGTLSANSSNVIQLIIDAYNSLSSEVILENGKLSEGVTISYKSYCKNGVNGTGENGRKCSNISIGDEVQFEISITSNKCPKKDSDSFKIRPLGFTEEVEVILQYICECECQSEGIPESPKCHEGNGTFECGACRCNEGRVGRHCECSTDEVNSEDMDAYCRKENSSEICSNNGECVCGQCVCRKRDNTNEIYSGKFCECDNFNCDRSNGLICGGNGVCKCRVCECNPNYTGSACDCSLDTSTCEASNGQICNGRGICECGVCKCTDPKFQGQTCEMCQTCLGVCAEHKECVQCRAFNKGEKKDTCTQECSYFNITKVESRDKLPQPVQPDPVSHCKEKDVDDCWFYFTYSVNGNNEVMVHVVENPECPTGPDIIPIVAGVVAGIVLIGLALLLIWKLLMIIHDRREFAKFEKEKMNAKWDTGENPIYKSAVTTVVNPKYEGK
Integrin beta-1 (Homo sapiens) + Integrin alpha-4 (Homo sapiens), sequence (P13612 whole entry, looked up): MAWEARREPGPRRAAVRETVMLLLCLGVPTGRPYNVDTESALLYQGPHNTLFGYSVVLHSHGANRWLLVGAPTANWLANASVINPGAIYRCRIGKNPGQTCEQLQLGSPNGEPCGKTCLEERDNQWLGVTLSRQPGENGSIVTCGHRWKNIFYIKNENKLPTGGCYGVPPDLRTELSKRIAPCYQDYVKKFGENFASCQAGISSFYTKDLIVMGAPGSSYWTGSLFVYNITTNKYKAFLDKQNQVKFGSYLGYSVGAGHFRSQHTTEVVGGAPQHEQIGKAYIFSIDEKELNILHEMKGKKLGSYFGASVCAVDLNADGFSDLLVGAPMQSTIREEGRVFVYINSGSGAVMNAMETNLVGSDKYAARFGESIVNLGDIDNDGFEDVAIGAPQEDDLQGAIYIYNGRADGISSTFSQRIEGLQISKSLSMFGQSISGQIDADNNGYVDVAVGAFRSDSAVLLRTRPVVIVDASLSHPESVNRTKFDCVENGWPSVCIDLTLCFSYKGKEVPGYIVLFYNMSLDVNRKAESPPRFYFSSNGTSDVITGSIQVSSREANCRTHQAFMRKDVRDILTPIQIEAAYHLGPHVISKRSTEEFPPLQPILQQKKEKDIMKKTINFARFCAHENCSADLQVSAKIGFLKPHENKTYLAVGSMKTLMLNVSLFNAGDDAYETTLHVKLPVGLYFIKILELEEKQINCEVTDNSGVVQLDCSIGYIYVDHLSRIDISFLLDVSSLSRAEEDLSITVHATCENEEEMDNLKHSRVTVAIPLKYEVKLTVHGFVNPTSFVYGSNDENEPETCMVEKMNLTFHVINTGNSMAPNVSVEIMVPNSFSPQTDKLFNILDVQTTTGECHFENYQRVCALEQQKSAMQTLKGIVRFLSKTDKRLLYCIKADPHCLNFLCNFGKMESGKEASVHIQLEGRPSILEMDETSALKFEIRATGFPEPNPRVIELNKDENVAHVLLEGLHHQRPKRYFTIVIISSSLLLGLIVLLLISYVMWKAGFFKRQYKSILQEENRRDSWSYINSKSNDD
Beta-2 adrenergic receptor (Homo sapiens), sequence (P07550 whole entry, looked up): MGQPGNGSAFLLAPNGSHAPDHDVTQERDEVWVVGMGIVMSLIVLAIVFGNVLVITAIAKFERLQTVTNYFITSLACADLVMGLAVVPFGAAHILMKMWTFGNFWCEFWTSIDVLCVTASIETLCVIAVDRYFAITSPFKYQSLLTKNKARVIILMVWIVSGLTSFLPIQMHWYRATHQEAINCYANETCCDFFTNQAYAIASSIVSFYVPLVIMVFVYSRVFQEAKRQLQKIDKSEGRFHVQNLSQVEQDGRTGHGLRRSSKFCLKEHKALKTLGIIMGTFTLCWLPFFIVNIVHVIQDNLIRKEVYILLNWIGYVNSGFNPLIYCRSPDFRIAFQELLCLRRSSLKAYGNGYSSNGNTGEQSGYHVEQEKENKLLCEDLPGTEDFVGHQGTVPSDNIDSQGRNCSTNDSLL
Beta-adrenergic receptor kinase 1 (Homo sapiens), sequence (P25098 whole entry, looked up): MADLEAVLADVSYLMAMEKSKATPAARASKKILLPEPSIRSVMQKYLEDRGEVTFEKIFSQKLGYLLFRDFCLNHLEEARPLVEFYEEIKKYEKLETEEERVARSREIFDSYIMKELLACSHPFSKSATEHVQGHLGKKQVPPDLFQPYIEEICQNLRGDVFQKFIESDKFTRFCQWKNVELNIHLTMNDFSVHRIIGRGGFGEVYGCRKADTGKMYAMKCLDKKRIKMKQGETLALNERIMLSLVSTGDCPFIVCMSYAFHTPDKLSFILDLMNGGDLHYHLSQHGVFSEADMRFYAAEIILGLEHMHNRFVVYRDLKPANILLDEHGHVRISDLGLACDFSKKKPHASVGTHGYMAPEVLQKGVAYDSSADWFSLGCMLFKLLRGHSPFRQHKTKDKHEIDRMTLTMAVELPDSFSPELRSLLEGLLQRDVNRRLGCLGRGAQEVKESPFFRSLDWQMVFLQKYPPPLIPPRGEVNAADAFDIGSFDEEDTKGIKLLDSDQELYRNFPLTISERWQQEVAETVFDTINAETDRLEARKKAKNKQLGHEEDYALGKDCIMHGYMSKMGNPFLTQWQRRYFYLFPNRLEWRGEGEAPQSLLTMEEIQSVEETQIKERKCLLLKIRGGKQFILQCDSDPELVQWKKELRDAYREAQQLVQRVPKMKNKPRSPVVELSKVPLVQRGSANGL
ATP-binding cassette sub-family B member 6 (Homo sapiens), sequence (Q9NP58 whole entry, looked up): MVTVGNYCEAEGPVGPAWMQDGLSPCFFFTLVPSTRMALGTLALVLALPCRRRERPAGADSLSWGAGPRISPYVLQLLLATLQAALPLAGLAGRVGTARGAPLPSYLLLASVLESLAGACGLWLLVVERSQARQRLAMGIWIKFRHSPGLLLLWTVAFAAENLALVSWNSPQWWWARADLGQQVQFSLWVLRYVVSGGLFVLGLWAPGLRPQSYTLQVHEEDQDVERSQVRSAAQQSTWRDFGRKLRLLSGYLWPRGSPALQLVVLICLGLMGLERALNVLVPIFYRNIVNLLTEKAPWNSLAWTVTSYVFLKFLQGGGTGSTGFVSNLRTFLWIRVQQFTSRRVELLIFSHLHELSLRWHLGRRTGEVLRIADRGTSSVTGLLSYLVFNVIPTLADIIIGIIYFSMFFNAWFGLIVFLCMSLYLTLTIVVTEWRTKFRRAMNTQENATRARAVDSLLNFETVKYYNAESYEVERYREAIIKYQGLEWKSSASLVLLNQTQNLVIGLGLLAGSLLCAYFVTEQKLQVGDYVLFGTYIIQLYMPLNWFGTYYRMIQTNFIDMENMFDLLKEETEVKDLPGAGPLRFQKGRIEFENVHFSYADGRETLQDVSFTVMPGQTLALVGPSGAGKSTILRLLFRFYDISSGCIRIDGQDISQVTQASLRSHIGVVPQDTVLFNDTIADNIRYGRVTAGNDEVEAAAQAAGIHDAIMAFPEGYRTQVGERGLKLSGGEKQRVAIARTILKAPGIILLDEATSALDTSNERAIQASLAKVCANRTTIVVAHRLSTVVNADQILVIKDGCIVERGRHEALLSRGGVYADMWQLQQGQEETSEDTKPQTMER

Structure (SMILES)	percent of DMSO control GFP [1]	GFP response vs DMSO [2]	percent response of DMSO control [3]	GFP response vs DMSO [4]	GFP response, % of DMSO [5]	double positive events [6]	vesicle binding response [6]	inhibition [7]	superoxide response (% of plate) [8]	aptamer binding inhibition [9]	response [10]	inhibition [11]	response [12]	binding (% of control) [13]	efflux inhibition (fraction of control) [14]	inhibition [15]	differentiation response [16]
COc1ccc(C2NC(C(=O)O)Cc3c2[nH]c2ccccc32)cc1CN1CCN(c2ccc(F)cc2)CC1 (stereo not drawn)	104% (inactive)	98.3% (inactive)	113% (inactive)	102% (inactive)	104% (inactive)	63.4%	242% (inactive)	-0.45% (inactive)	94.5% (inactive)	-6% (inactive)	6.62% (inactive)	-4.95% (inactive)	2.85% (inactive)	102% (inactive)	-0.07 (inactive)	1% (inactive)	1.22% (inactive)
CCOC(=O)c1cccc(P(C)(C)=O)c1	103% (inactive)	97.2% (inactive)	114% (inactive)	90.1% (inactive)	104% (inactive)	62%	67.6% (inactive)	5.77% (inactive)	109% (inactive)	3% (inactive)	-6.13% (inactive)	-7.26% (inactive)	-2.31% (inactive)	95.8% (inactive)	-0.04 (inactive)	-7% (inactive)	6.11% (inactive)
Cc1ccc2occ(C(=O)c3ccco3)c(=O)c2c1	101% (inactive)	101% (inactive)	89.5% (inactive)	85.9% (inactive)	86.1% (inactive)	60.6%	99.1% (inactive)	6.85% (inactive)	104% (inactive)	2% (inactive)	-3.74% (inactive)	-6.83% (inactive)	0.29% (inactive)	99.7% (inactive)	-0.31 (inactive)	1% (inactive)	0% (inactive)
CCc1cc(/C(Cc2ccccn2)=N\O)c(O)cc1O	99.1% (inactive)	102% (inactive)	107% (inactive)	83.7% (inactive)	91.4% (inactive)	52.1%	51.2% (active)	-14.1% (inactive)	104% (inactive)	3% (inactive)	10.8% (inactive)	15.4% (inactive)	2.25% (inactive)	101% (inactive)	-0.17 (inactive)	1% (inactive)	-5.6% (inactive)
COCC(C)NC(=O)c1ccc(CN2CCc3ccccc3C2)cc1 (stereo not drawn)	97.3% (inactive)	108% (inactive)	103% (inactive)	120% (inactive)	92.6% (inactive)	60.9%	257% (inactive)	-12.7% (inactive)	103% (inactive)	-9% (inactive)	-5.78% (inactive)	53.4% (inactive)	-6.18% (inactive)	195% (inactive)	-0.1 (inactive)	2% (inactive)	16.8% (inactive)
CN1CCN(CCCN2c3ccccc3Sc3ccc(Cl)cc32)CC1	99.3% (inactive)	102% (inactive)	97% (inactive)	113% (inactive)	120% (inactive)	61.4%	179% (inactive)	63.6% (active)	70.1% (inactive)	0% (inactive)	-15% (inactive)	0.77% (inactive)	1.39% (inactive)	106% (inactive)	-0.17 (inactive)	7% (inactive)	3.88% (inactive)
COc1ccc(O)c(C(=O)/C=C/c2cc3ccccc3o2)c1	95.9% (inactive)	112% (inactive)	96.7% (inactive)	109% (inactive)	95.2% (inactive)	59.6%	117% (inactive)	-0.43% (inactive)	106% (inactive)	3% (inactive)	23% (inactive)	1.27% (inactive)	0.06% (inactive)	102% (inactive)	-0.17 (inactive)	1% (inactive)	-2.4% (inactive)
CCN(CC)CCOC(=O)C(c1ccccc1)c1ccccc1	102% (inactive)	108% (inactive)	91.9% (inactive)	90.1% (inactive)	95.6% (inactive)	59.4%	91.8% (inactive)	-4.6% (inactive)	105% (inactive)	3% (inactive)	2.02% (inactive)	59.1% (active)	-3.97% (inactive)	99% (inactive)	0.3 (inactive)	6% (inactive)	37.4% (inactive)
CCCN1CCC(NC(=O)Nc2ccc(Br)cc2)CC1	104% (inactive)	110% (inactive)	102% (inactive)	92.7% (inactive)	102% (inactive)	63.2%	96.6% (inactive)	-0.45% (inactive)	94.7% (inactive)	-5% (inactive)	1.9% (inactive)	-13.3% (inactive)	1.92% (inactive)	96.8% (inactive)	-0.23 (inactive)	16% (inactive)	13.9% (inactive)
CC(=O)c1cccc(NC(=O)N[C@@H](CC(C)C)C(=O)O)c1	104% (inactive)	101% (inactive)	104% (inactive)	96.6% (inactive)	104% (inactive)	57.9%	230% (inactive)	-9.79% (inactive)	109% (inactive)	-2% (inactive)	-0.44% (inactive)	17.6% (inactive)	-2.05% (inactive)	99.2% (inactive)	0.18 (inactive)	6% (inactive)	9.04% (inactive)
CC(C)C(=O)Nc1cccnc1	103% (inactive)	99.6% (inactive)	99.6% (inactive)	115% (inactive)	106% (inactive)	68.8%	294% (inactive)	21.4% (inactive)	85.9% (inactive)	4% (inactive)	0.35% (inactive)	-1.65% (inactive)	4.74% (inactive)	99.3% (inactive)	-0.13 (inactive)	-4% (inactive)	0% (inactive)
CC(=O)O[C@H]1C[C@@]2(C)[C@@H](C[C@@H](O)[C@H]3[C@@]4(C)CC[C@@H](O)[C@@H](C)C4CC[C@@]32C)/C1=C(\CCC=C(C)C)C(=O)O (stereo partly drawn)	102% (inactive)	107% (inactive)	104% (inactive)	106% (inactive)	115% (inactive)	63.4%	177% (inactive)	11.7% (inactive)	116% (inactive)	-1% (inactive)	-16.8% (inactive)	-14.5% (inactive)	-3.26% (inactive)	100% (inactive)	0.17 (inactive)	3% (inactive)	-9.91% (inactive)
O=C(NC(=S)Nc1nc(-c2ccccc2)cs1)c1ccco1	90.9% (inactive)	132% (inactive)	102% (inactive)	85.3% (inactive)	87.3% (inactive)	55.7%	164% (inactive)	1.61% (inactive)	110% (inactive)	3% (inactive)	-23.9% (inactive)	16.9% (inactive)	-1.38% (inactive)	102% (inactive)	0.12 (inactive)	7% (inactive)	5.73% (inactive)
CCOC(=O)c1ncn2c1CN(C)C(=O)c1cc(F)ccc1-2	101% (inactive)	96.6% (inactive)	96.5% (inactive)	107% (inactive)	105% (inactive)	58.4%	200% (inactive)	8.29% (inactive)	115% (inactive)	1% (inactive)	3.78% (inactive)	-0.66% (inactive)	2.2% (inactive)	97.7% (inactive)	-0.025 (inactive)	0% (inactive)	7.13% (inactive)
